# Assay: inhibitors of PAF-induced NFkB signaling in CF airway cells, dose response, cell-based, uHTS hits, panel, cytotoxicity readout (AID 624344)
# Conditions: CF bronchial epithelial cells, PAF-induced NFkB reporter inhibition, with PAF, run 1; at 79 µM (top of the series) unless noted
row,SMILES,inhibition [%]
1,COc1cc(C2c3cc4c(cc3C(O)C3COC(=O)C23)OCO4)cc(OC)c1OC (configuration not stated),-0.395
2,CCOC(=O)c1c(-c2ccccc2)oc2cc(Br)c(O)c(C=O)c12,90.8
3,CCSc1nsc(NC(=O)Nc2cccc(C(C)=O)c2)n1,117
4,COc1cncc(-c2cnc3sc(NCCc4ccccn4)nn23)c1,102
5,C=CCSc1nsc(NC(=O)Nc2cccc(C(C)=O)c2)n1,109
6,Cc1cccc2sc(N(CCCN(C)C)C(=O)CCS(=O)(=O)c3ccccc3)nc12,98.4
7,O=C(NNc1ccccc1Cl)C(O)(c1cccc(C(F)(F)F)c1)c1cccc(C(F)(F)F)c1,115
8,COc1cc(OC)cc(C(=O)N[C@H](C(=O)Nc2nc3ccccc3[nH]2)C(C)C)c1,84.2
9,C#CCN(C[C@@H]1[C@@H](OC(=O)NC2CC2)[C@@H](OC(=O)NC2CC2)Cn2c(=O)ccc(=O)n21)S(=O)(=O)c1ccc(C)cc1,102
10,C=C1C(=O)[C@]23C[C@H]1CCC2[C@@]1(C)C(C[C@@H]3O)[C@](C)(C(=O)O)CC[C@@H]1O (some centres not stated),97.1
11,O=C1Nc2ccccc2/C1=C/c1ccnc2ccccc12,106
12,Cc1ccc(NC(=O)Nc2nnc(-c3ccncc3)s2)cc1,103
13,Cc1ccc(CCC(=O)Nc2ncc(Cc3cc(Cl)ccc3Cl)s2)o1,101
14,CC(=O)Oc1c(C(=O)c2nnc(C)o2)c(=O)n(Cc2ccccc2)c2ccccc12,112
15,CC(C)C[C@H]1CNC(=S)N1C[C@H]1CCCN1C[C@H](Cc1ccc(O)cc1)N1C[C@H](Cc2ccc(O)cc2)N(CC2CCCCC2)C1=S,104
16,CN(C)C(=O)c1cccc(-c2cnc3sc(NCc4ccc5c(c4)OCO5)nn23)c1,116
17,C=CCc1cc(S(=O)(=O)c2ccc(O)c(CC=C)c2)ccc1O,111
18,COc1ccc(CNc2ncnc3ccccc23)cc1,112
19,COc1cccc2sc(N(CCCN(C)C)C(=O)CCS(=O)(=O)c3ccccc3)nc12,88.9
20,NC(=O)c1sc2nc3c(c(-c4ccccc4)c2c1N)CCC3,114
21,Cc1ncc(CC(=O)n2cc(C(=O)c3cc(Cl)ccc3O)cn2)s1,100
22,O=C(CSc1nc(C2CC2)nc2ccccc12)Nc1cccc(O)c1,90.6
23,COc1ccc(CNC(=O)C(c2ccc(O)cc2)N(Cc2ccco2)C(=O)c2snc(C(N)=O)c2N)cc1 (configuration not stated),114
24,O=[N+]([O-])c1ccc(Oc2ccc(F)cc2Br)c2ccncc12,116
25,COC(=O)c1ccc(NC(=O)c2ccccc2NS(=O)(=O)c2ccccc2)cc1,118
26,CCc1ccc(N(CC)c2ncnc3nc[nH]c23)cc1,101
27,CN(C)c1ccnc2sc3c(=O)n(Cc4ccccc4)cnc3c12,106

# Reference: PubChem BioAssay
